POLK inh: inhibitors of human DNA polymerase kappa; 0.53% of 400,000 active; purified Pol kappa, fluorescent DNA synthesis assay, 10 min; AID 588579; Q9UBT6; Potency, µM (doses to about 107 µM), inactives show at the highest dose activity, negative = inhibition, usual class: inhibitors; note: % is set by controls: 0 for no effect and ±100 for the full control effect
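Inhibition of 10 nM Pol kappa is measured by a fluorescent read-out at 0 and 10 min following addition of 50 nM substrate (final), with a 15-min room-temperature compound preincubation.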
Pol iota inh: blocks human DNA polymerase iota activity. Pol iota fluorescent replication assay, 10 min. Potency, µM (doses to about 115 µM), without a hit: at the highest dose activity, negative = inhibition, hits mostly inhibitors. 1% of 390,000 active. AID 588590
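Pol iota at 10 nM preincubated 15 min with compounds at room temperature; reaction started with fluorescent substrate, 50 nM final. Fluorescence read kinetically at 0 and 10 min; buffer-only wells as negative control.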
POLB inh: inhibitors of human DNA polymerase beta; P06746; Pol beta primer extension/strand displacement, fluorescence kinetic; Potency, µM (series often up to 114 µM), without a hit: top-dose activity change, negative = inhibition, usual class: inhibitors; 1.3% of 340,000 active; note: % is set by controls: 0 for no effect and ±100 for the full control effect
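Human Pol beta at 10 nM; strand-displacement substrate 50 nM final. Compound exposure 15 min at room temperature before start, reaction 10 min at room temperature.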
L3MBTL1 inh: blocks human L3MBTL1 | Q9Y468 | AlphaScreen L3MBTL1–H3K9me1 peptide binding | Potency, µM (doses to about 57.1 µM), inactives show at the top dose activity, negative = inhibition, usual class: inhibitors | 0.66% of 230,000 active; note: % is set by controls: 0 for no effect and ±100 for the full control effect; nearly all actives have a fitted effect of over 60% in size
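L3MBTL1 (50 nM) pre-complexed 30 min with biotinylated H3(1-15)K9me1 peptide (75 nM), then compounds added for 30 min at room temperature; AlphaScreen streptavidin donor/nickel chelate acceptor beads (10 ug/mL final) read after 30 min dark incubation.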
POLH inh: DNA polymerase eta (human) inhibition; AID 588591; 1.2% of 390,000 active; recombinant Pol eta, fluorescent DNA replication assay; Q9Y253; Potency, µM (top dose mostly 114 µM), for inactives: at the top dose activity change, negative = inhibition, actives largely listed as inhibitors; note: % is set by controls: 0 for no effect and ±100 for the full control effect
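Pol eta at 10 nM preincubated with compounds 15 min at room temperature; reaction started with fluorescent substrate (50 nM final) and read kinetically at 0 and 10 min.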
WRN inhibitor: inhibitors of human WRN helicase; Q14191; Potency, µM (titrated, usually from 114 µM), without a hit: at the top dose activity change, negative = inhibition, hits mostly inhibitors; 0.46% of 360,000 active; WRN helicase unwinding, fluorescent forked duplex, kinetic; AID 651768; note: % is set by controls: 0 for no effect and ±100 for the full control effect; nearly all actives have a fitted effect of over 55% in size
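Screening of the MLSMR collection measured strand separation of a quenched forked DNA duplex (100 nM) by 20 nM WRN with 2 mM ATP, all final. Compounds were preincubated with enzyme 15 min at room temperature.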
Active calls of the source: *; ? = inconclusive; . = no result shown; ! = a repeat was not active; [ ] = remark or other dose. This is a sample that favours compounds with a hit; in the whole collection about 2.5% have one here. Calls come from the whole dose curve; as a rule, active = well fitted curve in the direction sought with a large enough effect; inconclusive = small, poorly fitted or top-dose-only effect, or another doubt; inactive = no such curve, though single readings can be large; an effect the other way counts as inactive or inconclusive. Potency is the fitted concentration of half-maximal effect.

SMILES | POLK inh | Pol iota inh | POLB inh | L3MBTL1 inh | POLH inh | WRN inhibitor
CCOC(=O)c1cnn(-c2nc(-c3ccc(F)cc3)cs2)c1C(F)(F)F | -7.2% | . | 21.1% | 3.6% | ? | -9.6%
O=C(O)c1ccccc1-c1ccccc1C(=O)Nc1ccc2c(c1)[nH]c(=O)c1ccccc12 | -10.0% | 232.0% | 12.0% | -2.8% | 50.1µM* | -32.9%
CCC(C(=O)O)n1c2ccccc2c2cn[nH]c(=O)c21 (stereo not drawn) | -30.5% | -9.1% | 22.4µM* | . | ? | 0.3%[11.6 µM]
Cc1nnc(N/N=C/c2ccc([N+](=O)[O-])cc2)n1N | -11.3% | ? | 0.1% | ? | -5.4% | -1.8%[11.6 µM]
CC12CCC(C(=O)N(c3ccc(Cl)cc3)C1=O)C2(C)C (stereo not drawn) | -7.9% | 12.1% | -1.4% | 1.6% | -5.3% | -14.6%[57.1 µM]
CCOC(=O)c1c2c3c(c(Cl)ccc3[nH]c1=O)C(=O)c1ccccc1-2 | ? | ? | ? | -25.2% | 79.4µM* | -18.8%[11.6 µM]
COc1ccc(OC)c(S(=O)(=O)NCC2CCCO2)c1 (stereo not drawn) | -5.8% | 1.9% | 6.9% | 11.1% | -7.6% | -5.1%
O=C(NCCc1ccccc1)c1cc(Nc2ccccc2)nc2ccccc12 | -10.2%[60.1 µM] | -8.4% | -5.4% | . | -3.3% | .
CC1(C)C(=O)Nc2ccccc2N1C(=O)COC(=O)c1cccnc1Cl | -24.9% | ? | . | -20.1% | 50.1µM* | -16.3%
CC1C(=O)NN=C1c1ccc([N+](=O)[O-])cc1 (stereo not drawn) | -2.6% | -1.8% | . | . | -15.4% | -1.4%
CN(C)CCc1cc2c(c3c1ccc1ccccc13)OCO2 | ? | ? | 20µM* | -3.8% | -24.1% | -5.4%
CCOc1cc([N+](=O)[O-])cc(/C=C2/NC(=O)N(Cc3ccccc3F)C2=O)c1O | ? | ? | ? | -8.7% | 50.1µM* | -1.2%[11.6 µM]
Cc1ccc(C)c(NS(=O)(=O)c2ccc(OCC(=O)N3CCCC3)cc2)c1 | -10.3% | 11.2% | 19.1% | . | 5.5% | -3.2%
Cc1nc(N2CCC(C)CC2)c2c(C)c(C(=O)Nc3cccc(C(F)(F)F)c3)sc2n1 | -27.2% | 19.2% | 0.4% | . | -11.8% | -28.1%
COc1ccccc1-n1c(SCc2cc(=O)oc3cc(O)ccc23)nc2ccccc2c1=O | -44.8% | ? | ? | -12.6% | 31.6µM* | ?
CN1C(=O)/C(=C/c2coc3ccc(O)cc3c2=O)SC1=S | -7.1% | -17.3% | -3.4% | -4.8% | 6.3% | -5.6%
O=C(CSc1ccccc1F)NCCCN1CCCC1=O | 2.9% | 4.9% | . | 2.0% | -20.0% | -3.7%
COc1ccc(/C=C2/SC(=S)N(CC(=O)O)C2=O)cc1OCc1ccc(Cl)cc1 | -3.8% | -1.1% | ? | -10.0% | ? | 56.2µM*
CCCOc1ccc(CNC(=O)CCCn2ncn3c(cc4sc(CC)cc43)c2=O)cc1 | 9.4% | 37.0% | 28.9% | . | -8.6% | .
Cc1cc(NC(=O)c2ccc(N3CCCC3)c([N+](=O)[O-])c2)no1 | -12.9% | ? | 20µM* | -7.9% | ? | -12.0%
Cn1c(N)c(C(=O)CSc2nnc(-c3c[nH]c4ccccc34)n2C2CC2)c(=O)[nH]c1=O | -38.4% | 39.8µM* | . | 3.4% | ? | ?
O=C(COC(=O)c1ccc([N+](=O)[O-])s1)NCc1ccccc1 | -22.4% | ? | 12.6µM* | ? | ? | -1.4%
COc1cc(OC)cc(C(=O)Nc2ccc(NC(=O)c3ccco3)c(Cl)c2)c1 | -13.9% | 25.1µM* | ? | . | ? | -2.5%
O=C(CSc1ccccn1)N1CCNC1=O | -6.4% | 99.7% | . | 1.0% | -14.0% | 2.0%
O=C(c1ccccc1Sc1ccc([N+](=O)[O-])cc1)N1CCCCC1 | -8.8% | 13.3% | 8.1% | -14.4% | -11.6% | 6.0%
SMILES | POLK inh | Pol iota inh | POLB inh | L3MBTL1 inh | POLH inh | WRN inhibitor
COc1cccc(/C=N/Nc2ncnc(Cl)c2N)c1O | -17.5% | 12.2% | -3.4% | 20µM* | ? | -29.3%
CCOC(=O)Cc1csc(NC(=O)c2sc3nc4c(C)cc(C)cc4cc3c2N)n1 | -19.9% | 50.1µM* | 31.6µM* | -1.5% | ? | -8.0%[11.6 µM]
O=c1cc(O)c2c(=O)n(-c3ccccc3)c3ccccc3c2o1 | -25.7% | 5.5% | 22.4µM* | -20.5% | ? | -13.8%
Oc1ccccc1C=NN=C1c2ccccc2-c2ccccc21 | -11.1% | 5.0% | . | . | -17.2% | -5.3%
O=C(Nc1ccccc1C(=O)OCc1cc(=O)n2ccsc2n1)c1ccccc1Cl | -8.9%[60.1 µM] | 0.5% | 23.2% | . | 6.2% | .
O=C(/C=C/c1cccs1)c1ccc(NC(=O)c2ccccc2F)cc1 | -3.6% | ? | -2.8% | -16.6% | -6.6% | 4.6%
S=c1[nH]nc(-c2ccco2)n1/N=C/c1ccccn1 | . | . | 14.6% | -1.9%[11.4 µM] | . | .
Cc1ccc(Cl)cc1NC(=O)COC(=O)c1ccccc1O | -8.6% | 11.4% | -3.9% | -1.6% | 9.6% | -2.3%
COc1ccc(-c2cc3c(=O)n(CC(=O)Nc4cc(C)ccc4C)ccn3n2)cc1 | -7.4%[60.1 µM] | 11.3% | 44.7µM* | . | . | .
CC(C)Sc1nnc(NC(=O)c2ccco2)s1 | -17.2% | ? | -22.5% | . | 89.1µM* | -3.3%[57.1 µM]
O=C(O)c1ccccc1-n1ncc2c1/C(=C/c1ccc(Cl)cc1)CC2 | . | . | 39.8µM* | -20.2% | . | .
Cc1ccc(-c2c3c([nH]c(=S)c2C#N)CCCC3)o1 | -28.4% | ? | ? | ? | ? | 44.7µM*
CC(=O)Nc1ccc(S(=O)(=O)N/N=C/c2ccc(C)o2)cc1 | -14.4% | 25.1µM* | ? | . | ? | -2.8%
NC(=O)c1cc[n+](CC2=C(C(=O)O)N3C(=O)[C@@H](NC(=O)C(c4ccccc4)S(=O)(=O)[O-])[C@H]3SC2)cc1 (stereo partly drawn) | 1µM* | 0.794µM* | -20.7% | -14.2% | -99.6% | .
O=C(Cc1cccs1)NCC1CCCO1 (stereo not drawn) | -28.7% | ? | 12.6µM* | -1.0% | ? | -8.9%[57.1 µM]
O=[N+]([O-])c1ccc(SNc2ccccc2)c([N+](=O)[O-])c1 | -18.9% | -4.3% | . | . | 0.6% | ?
COc1cccc(NC(=O)NNS(=O)(=O)c2ccc(OC)cc2OC)c1 | -6.6% | 23.9% | 2.6% | . | -6.5% | -7.5%
CCc1ccc(/C=C2/SC(=S)N(CCCC(=O)Nc3cccc(C(=O)O)c3)C2=O)cc1 | . | . | . | . | ? | -8.2%
Cc1ccccc1CSCCNC(=O)CN(c1ccccc1)S(=O)(=O)N(C)C | -5.7% | -23.1% | 16.7% | . | -2.4% | .
COc1c(CC=C(C)C)cc(C2CC(=O)c3c(O)cc(O)cc3O2)cc1CC=C(C)C (stereo not drawn) | -11.9% | -5.7% | -30.0% | . | -21.1% | -7.3%

Screening results from PubChem.
